# Screening data deposited in PubChem BioAssay by National Center for Advancing Translational Sciences (NCATS).
# Lassa entry inh: blocks Lassa virus binding to or entry into cells. Lassa virus pseudotype entry inhibition, cell reporter. AID 540256. Potency, µM (titrated, usually from 37.9 µM), for inactives: top-dose activity change, negative = inhibition, hits mostly inhibitors. actives 1.2% (n = 300,000); calls by dose curve; tested in HEK293 cells; further: potency means the concentration at half of the fitted maximal effect; nearly all actives have a fitted effect of over 50% in size
# HCV inh: inhibitors of hepatitis C virus infection | Potency, µM (top dose mostly 41.8 µM), for the others: at the top dose activity change, negative = inhibition, hits mostly inhibitors | AID 651820 | Huh7.5.1 HCVcc-Cre infection, luciferase reporter, 44 h | actives 3.4% (n = 340,000); further: potency means the concentration at half of the fitted maximal effect
#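 Luciferase read-out (15 sec integration) after a 15 min room-temperature substrate step quantifies HCVcc-Cre infection. Cells, 1,000 per well, had compound added 4 h post-plating, then virus at ~0.5 moi, and were cultured 44 h.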
# FBPA Giardia inh: blocks Giardia fructose-bisphosphate aldolase activity; actives 0.71% (n = 290,000); A8B2U2; Potency, µM (doses to about 59.6 µM), for inactives: top-dose activity, negative = inhibition, usual class: inhibitors; purified Giardia FBPA; further: potency means the concentration at half of the fitted maximal effect; nearly all actives have a fitted effect of over 55% in size
# Target sequence (A8B2U2 whole entry, looked up): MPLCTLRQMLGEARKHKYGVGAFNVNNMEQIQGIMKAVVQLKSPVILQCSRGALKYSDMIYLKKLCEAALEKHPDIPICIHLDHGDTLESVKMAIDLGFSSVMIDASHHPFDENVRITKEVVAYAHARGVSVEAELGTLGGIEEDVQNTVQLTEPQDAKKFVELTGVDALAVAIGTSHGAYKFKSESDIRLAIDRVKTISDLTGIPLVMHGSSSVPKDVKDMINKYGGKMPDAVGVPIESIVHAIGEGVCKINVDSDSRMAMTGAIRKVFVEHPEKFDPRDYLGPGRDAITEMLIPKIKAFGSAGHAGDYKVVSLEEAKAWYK
#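 Giardia FBPA (40 nM reagent) was preincubated 10 min at RT with compound (up to 57.5 uM final), then substrate plus GAPDH/TPI/NAD/arsenate coupling system with diaphorase/resazurin was added; resorufin fluorescence (525/598 nm) was read after 20 min.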
# MARV entry inh: Marburg virus entry inhibition; Marburg virus pseudotyped entry inhibition, cell reporter; Potency, µM (doses to about 37.8 µM), for inactives: at the highest dose activity change, negative = inhibition, hits mostly inhibitors; actives 1.8% (n = 300,000); AID 540276; calls by dose curve; tested in HEK293 cells; further: potency means the concentration at half of the fitted maximal effect
# HCMV antiviral: blocks human cytomegalovirus replication | activity change, negative = inhibition, % at 57.5 µM | HFF cells, HCMV-luciferase reporter, 72 h; hits give low values | AID 1259415 | actives 4.5% (n = 410,000); in the data active means activity change below about -60%; inconclusive means no clear call, values can overlap the other calls; inactive means above about -39%
#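 Screen run at 2 compound doses on HFFs infected with reporter HCMV, MOI 1 PFU/cell. Luciferase activity from cell lysates at 72 h post infection gave inhibition relative to buffer-only and Salinomycin wells.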
# FMDV inh: antivirals against foot and mouth disease virus; FMDV antiviral cell-based qHTS; Potency, µM (top dose mostly 57.9 µM), without a hit: at the top dose activity change, negative = inhibition, most hits filed as inhibitors; actives 1.2% (n = 410,000); calls by dose curve; tested in HEK293T cells; further: read-out not given here; potency means the concentration at half of the fitted maximal effect; nearly all actives have a fitted effect of over 45% in size
# Starred values were filed as active, the others as inactive; ? = inconclusive; nt = not tested or not shown; [ ] = dose if it differs, or a comment. An excerpt weighted towards active compounds, which were near 8.3% of everything screened. Unless noted, the call rests on the fitted dose curve; in most records, active means well fitted curve in the direction sought with a large enough effect; inconclusive means small, poorly fitted or top-dose-only effect, or another doubt; inactive means no such curve, though single readings can be large; an effect the other way counts as inactive or inconclusive. On the % scale 0 is the no-effect control and ±100 the full control effect.
SMILES,Lassa entry inh,HCV inh,FBPA Giardia inh,MARV entry inh,HCMV antiviral,FMDV inh
COC(=O)[C@]1(C=C2c3ccccc3C[C@H](OC)[C@@H]2C)[C@@H]2CC=C[C@@H]21,nt,nt,nt,-7.8%[14.2 µM],nt,nt
CC(CCC(C)C(C)(C)C)[C@@H]1CC[C@H]2C3C[C@H](OS(O)(=S)=S)[C@H]4C[C@H](OS(O)(=S)=S)[C@@H](OS(O)(=S)=S)C[C@]4(C)[C@H]3CC[C@]12C (some centres undefined) (tested in a mixture with another compound),nt,2.51µM*,nt,nt,nt,-28.0%
NC(=S)N/N=C\c1ccccc1OCc1ccccc1,-19.5%,?,-14.1%,?,-26.0,-18.2%
CCc1ccc2nc(N(Cc3cccnc3)C(C)=O)sc2c1,12.8%[46.1 µM],nt,nt,nt,105.3,29.0%
Cc1cccc(/C=C2/Sc3ccc(C(=O)NCCCN4CCOCC4)cc3NC2=O)c1,nt,nt,-3.4%,nt,-30.5,nt
CCc1ccccc1NC(=O)CSc1nc2ccccc2nc1Cc1cccc(OC)c1,-16.5%[46.1 µM],nt,nt,nt,-24.7,-8.4%
O=C(NC(=S)N(CCCCO)C1CCCCC1)c1sc2ccccc2c1Cl,?,-24.3%,9.3%,13µM*,?,nt
COC(=O)c1c(NC(=O)COc2ccc(Cl)cc2)sc2c1CC(C)(C)NC2(C)C,-6.4%[46.1 µM],11.2µM*,nt,?,24.3,18.9%
CN=c1sc2ccccc2n1CC(O)COc1ccccc1 (centres undefined),-32.9%,-5.0%,0.1%,?,-28.1,0.0%
COc1ccc(NC(=O)CC2C(=O)N(c3ccc(OC)cc3)C(=O)N2CCc2cccs2)cc1 (centres undefined),9.2µM*,-7.0%,1.8%,-19.0%,-34.2,14.5%
O=C(Nc1ccc2oc(-c3ccc4ccccc4c3)nc2c1)c1cc(Cl)ccc1Cl,-17.9%[46.1 µM],nt,nt,nt,-30.2,-5.8%
CC(C)N(C(=O)Nc1ccc2nccnc2c1)C(C)C,4.3%,3.0%,3.54µM*,22.2%,61.0,-2.5%
O=C(Nc1ccccc1O)C(c1ccccc1)c1ccccc1,-28.7%[46.1 µM],12.6µM*,18.9%,?,?,?
Cc1ccc(NC(=O)CSc2ncc(-c3ccccc3)n2C(=O)c2ccccc2)cc1,3.8%,15.1%,-0.5%,4.0%,6.3,34.0%
CCC[C@H]1[C@@H](NC(=O)Nc2cccc(C(F)(F)F)c2)CC[C@@]23CCCN2C(=O)CCC[C@@H]13,nt,nt,nt,nt,-6.1,nt
N#CC(=C(/N)Sc1ccccc1N)/C(C#N)=C(/N)Sc1ccccc1N,nt,nt,-1.8%,?,nt,-19.5%
COc1ccc(C(=O)C2CCCN(Cc3cccn3-c3ccccn3)C2)c(OC)c1 (centres undefined),?,?,0.2%,?,-66.7*,?
CCCCCCCC/C=C\CCCCCCCCOC[C@H](COP(=O)([O-])OCC[N+](C)(C)C)OC(C)=O,nt,nt,1.8%,nt,nt,7.7%[6.7 µM]
CC1(C(=O)Nc2ccc3nc[nH]c3c2)CCN1C(=O)Cc1ccc(-c2ccccc2)cc1 (centres undefined),nt,nt,nt,nt,?,31.6µM*
CN1CCCN=C1COC(=O)[C@@](O)(c1ccccc1)C1CCCCC1,nt,nt,nt,-5.6%,nt,nt
CCOc1ccc(-c2cc(C(=O)Oc3ccc(C#N)cc3)no2)cc1,6.2%[46.1 µM],nt,nt,-1.2%[46.1 µM],82.9,6.7%
CC(C)CC(=O)NC(Nc1ccc([N+](=O)[O-])cc1)C(Cl)(Cl)Cl (centres undefined),?,?,-7.4%,?,-27.4,31.6µM*
CN(C)C1=NC[C@H](Cc2ccccc2)N1CCCC1CCCCC1,nt,3.98µM*,nt,nt,-3.0,?
O=C(CCl)NCCCCCCCCCNC(=O)CCl,?,?,5.5%,8.91µM*,-100.5*,-21.9%
O=C(Nc1ccc(F)cc1)Nc1ccc(N2CCCC2)c(S(=O)(=O)Nc2ccccc2Cl)c1,7.31µM*,6.31µM*,-1.2%,7.94µM*,-99.6*,-21.6%
SMILES,Lassa entry inh,HCV inh,FBPA Giardia inh,MARV entry inh,HCMV antiviral,FMDV inh
O=C(Nc1ccccc1N1CCOCC1)c1ccc([N+](=O)[O-])s1,-22.1%,11.2µM*,nt,?,?,25.1%
CC(C)CSc1nnc(-c2ccccc2)c(-c2ccccc2)n1,-14.2%[46.1 µM],nt,nt,6.8%[46.1 µM],-17.0,-11.2%
N/C(=N\OC(=O)c1ccccc1Cl)c1ccncc1,-24.2%,?,-9.0%,?,-99.5*,40.2%
O=C(Cc1ccc(F)cc1)Nc1ccccc1N1CCCC1,nt,-1.7%,nt,nt,10.6,-11.0%
Cc1nc2ccccn2c1C(=O)N/N=C/c1ccccc1,nt,7.6%,7.2%,nt,-3.1,-3.3%
O=C(Nc1nccs1)c1ccc([N+](=O)[O-])cc1Cl,nt,3.4%,?,nt,23.0,0.0%
Cc1nnc(N2CCCC(C(=O)Nc3cccc(C(F)(F)F)c3)C2)c2nn(-c3ccccc3)c(C)c12 (centres undefined),-21.1%[46.1 µM],nt,nt,nt,-32.6,-22.7%
Brc1ccc(CSc2nccn2-c2ccccc2)cc1,-23.2%,-3.1%,-5.0%,?,-73.1*,-0.5%
Cc1ccc(C)c(OCCC(=O)Nc2ccc(S(=O)(=O)N3CCCC3)cc2)c1,nt,8.91µM*,nt,nt,-28.6,-23.2%
CCOc1ccc(-c2noc(CSc3nnc(-c4ccccc4)n3-c3ccccc3)n2)cc1,-24.3%[46.1 µM],nt,nt,1.8%[46.1 µM],-14.5,?
Cc1ccc(-n2c([O-])nc(-[n+]3ccccc3)c2C=O)cc1,19.4%,7.0%,-6.2%,-0.4%,-72.1*,nt
O=C(Cc1ccc(F)cc1)Nc1nccs1,nt,11.7%,6.0%,nt,3.0,30.7%
O=C(Nc1ccccc1)N1CCC2(CC1)CCN(C(=O)c1cnccn1)CC2,nt,nt,-1.3%,nt,nt,-6.5%
COCCN(Cc1ccco1)C(=O)C1CCCN(c2ncnc3c2nc2n3CCCCC2)C1 (centres undefined),11.2µM*,6.9%,nt,?,-18.3,18.7%
C/C(=N\Nc1nnc(C)c(=O)[nH]1)C(=O)O,5.4%,-0.3%,3.54µM*,-13.6%,30.3,8.3%
C=CCN1CCCC1CNC(=O)c1cc2[nH]nnc2cc1OC (centres undefined),nt,5.1%,nt,nt,-68.1*,-8.8%
O=c1[nH]c(=O)n(Cc2ccccc2)c(O)c1C=NCCCn1ccnc1,?,8.5%,-2.2%,?,-26.8,5.2%
Cn1c(=O)c2c(nc(Cl)n2CC(=O)NC2(C#N)CCCCC2)n(C)c1=O,25.0%,4.8%,nt,20.3%,-101.3*,-14.9%
O=C(NCc1ccc2c(c1)OCO2)C1CCC(CNc2c(N3CCCC3)c(=O)c2=O)CC1 (centres undefined),nt,8.3%,2.1%,-2.1%,-83.5*,-4.1%
CCOc1ccc(Nc2nc(-c3cccc(Cl)c3)c3c(n2)-c2ccccc2OC3)cc1,13.8%[46.1 µM],nt,nt,-0.8%[46.1 µM],-74.9*,-17.9%
CC(=O)Nc1ccc(S(=O)(=O)N2CCCN(S(=O)(=O)c3ccc(NC(C)=O)cc3)CC2)cc1,0.5%,-1.1%,4.1%,-4.2%,24.0,-24.1%
Cc1noc(C)c1NC(=O)N(C)C[C@@H]1Oc2ccc(NS(=O)(=O)c3c(C)noc3C)cc2C(=O)N([C@H](C)CO)C[C@H]1C,nt,3.16µM*,nt,nt,-36.1,-13.5%
Cc1cc(C(=O)CN2C(=O)c3ccccc3S2(=O)=O)c(C)n1-c1ccccc1,1.58µM*,?,-2.2%,8.91µM*,-89.4*,?
CC(=O)Nc1cccc(NC(=O)Cc2cccs2)c1,nt,2.8%,4.2%,nt,28.7,5.1%
Cc1ccc(CNC(=O)c2sc3nc4n(c(=O)c3c2C)CCCC4)cc1,?,nt,nt,nt,11.7,13.5%
